Laboratory results as given in PubChem BioAssay AID743330 (NMMLSC, 2014).
Activity calls are given as the source filed them. No rule for the calls is given here.

Tested on: Cdc42 mutant
Experiment: GTPase panel EC50 shift with labeled GTP level, profiling panel, mechanism study, biochemical, four GTPases, bead flow cytometry (AID 743330)
Details: bead-based flow cytometry, fluorescent GTP binding to GTPases

| SMILES | EC50 |
| --- | --- |
| CC1(C)Cc2c(sc(NC(=S)NC(=O)c3ccc(F)cc3)c2C(=O)O)CO1 | 54 nM (active) |
| CCC1(C)Cc2c(sc(NC(=S)NC(=O)c3ccccc3)c2C(=O)O)CO1 (configuration not stated) | 4 nM (active) |
